Laboratory results: PubChem BioAssay AID1159580 (chemical genetic matrix, 2015)
Screen size: about 5,500 compounds; about 2,000 (36%) were called active. Roughly 18% stayed inconclusive and do not appear here. Rule as the data show it: active = normalized growth mostly below about 0.91 (no sharp cut-off); inconclusive = no clear call, values can overlap the other calls; inactive = mostly above about 0.92. The list shows a part of the results.

Assay: chemical genetic growth profiling, strain panel (AID 1159580);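 also: tested at 20 µM; growth read once vehicle control cultures reached saturation at 30 °C; 1 = growth at the plate median or of vehicle wells; lower values mean less growth of the strain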
Conditions: growth OD

Measured: normalized growth

CC(NCCC(c1ccccc1)c1ccccc1)c1ccccc1 (configuration not stated)
inactive: S. cerevisiae deletion strains, locus YKL009W, strain mrt4, stronger effect = lower value 0.944 | S. cerevisiae deletion strains, locus YKL068W, stronger effect = lower value 0.981 | S. cerevisiae deletion strains, locus YKL085W, strain MDH1 (second series), stronger effect = lower value 0.985 | S. cerevisiae deletion strains, locus YKL085W, strain MDH1, stronger effect = lower value 0.985 | S. cerevisiae deletion strains, locus YKL160W, strain elf1, stronger effect = lower value 0.908 | S. cerevisiae deletion strains, locus YKL190W, strain CNB1, stronger effect = lower value 0.988 | S. cerevisiae deletion strains, locus YKR001C, strain vps1, stronger effect = lower value 0.936 | S. cerevisiae deletion strains, locus YKR026C, strain gcn3, stronger effect = lower value 1.01 | S. cerevisiae deletion strains, locus YKR091W, strain srl3, stronger effect = lower value 1 | S. cerevisiae deletion strains, locus YLL001W, strain dnm1, stronger effect = lower value 0.945 | S. cerevisiae deletion strains, locus YLL026W, stronger effect = lower value 0.981 | S. cerevisiae deletion strains, locus YLL041C, strain sdh2, stronger effect = lower value 0.997 | S. cerevisiae deletion strains, locus YLR027C, strain aat2, stronger effect = lower value 0.934 | S. cerevisiae deletion strains, locus YLR039C, strain RIC1, stronger effect = lower value 1.28 | S. cerevisiae deletion strains, locus YLR058C, strain SHM2, stronger effect = lower value 0.958 | S. cerevisiae deletion strains, locus YLR102C, strain apc9, stronger effect = lower value 0.985 | S. cerevisiae deletion strains, locus YLR113W, strain HOG1, stronger effect = lower value 1.01 | S. cerevisiae deletion strains, locus YLR221C, strain rsa3, stronger effect = lower value 0.937 | S. cerevisiae deletion strains, locus YLR258W, strain gsy2, stronger effect = lower value 0.974 | S. cerevisiae deletion strains, locus YLR262C, strain YPT6 (second series), stronger effect = lower value 0.986 | S. cerevisiae deletion strains, locus YLR262C, strain YPT6, stronger effect = lower value 1.16 | S. cerevisiae deletion strains, locus YLR268W, strain sec22, stronger effect = lower value 0.989 | S. cerevisiae deletion strains, locus YLR320W, strain mms22, stronger effect = lower value 0.898 | S. cerevisiae deletion strains, locus YLR330W, strain CHS5, stronger effect = lower value 0.992 | S. cerevisiae deletion strains, locus YLR342W, strain FKS1 (second series), stronger effect = lower value 0.885 | S. cerevisiae deletion strains, locus YLR342W, strain FKS1, stronger effect = lower value 0.993 | S. cerevisiae deletion strains, locus YLR357W, strain rsc2, stronger effect = lower value 1 | S. cerevisiae deletion strains, locus YLR371W, strain rom2, stronger effect = lower value 0.97 | S. cerevisiae deletion strains, locus YLR384C, strain iki3, stronger effect = lower value 1 | S. cerevisiae deletion strains, locus YLR418C, strain cdc73, stronger effect = lower value 0.857 | S. cerevisiae deletion strains, locus YML016C, strain PPZ1, stronger effect = lower value 0.977 | S. cerevisiae deletion strains, locus YML032C, strain rad52, stronger effect = lower value 0.937 | S. cerevisiae deletion strains, locus YML124C, strain tub3, stronger effect = lower value 0.991 | S. cerevisiae deletion strains, locus YMR078C, strain ctf18, stronger effect = lower value 0.99 | S. cerevisiae deletion strains, locus YMR125W, strain sto1, stronger effect = lower value 0.946 | S. cerevisiae deletion strains, locus YMR129W, stronger effect = lower value 0.997 | S. cerevisiae deletion strains, locus YMR205C, strain PFK2, stronger effect = lower value 0.963 | S. cerevisiae deletion strains, locus YMR223W, strain ubp8, stronger effect = lower value 0.933 | S. cerevisiae deletion strains, locus YMR263W, strain SAP30, stronger effect = lower value 0.942 | S. cerevisiae deletion strains, locus YMR307W, strain GAS1, stronger effect = lower value 0.986 | S. cerevisiae deletion strains, locus YNL067W, strain RPL9B, stronger effect = lower value 0.948 | S. cerevisiae deletion strains, locus YNL071W, strain lat1, stronger effect = lower value 0.953 | S. cerevisiae deletion strains, locus YNL128W, strain TEP1, stronger effect = lower value 0.884 | S. cerevisiae deletion strains, locus YNL153C, strain GIM3, stronger effect = lower value 0.921 | S. cerevisiae deletion strains, locus YNL183C, strain NPR1, stronger effect = lower value 0.933 | S. cerevisiae deletion strains, locus YNL233W, strain BNI4, stronger effect = lower value 0.927 | S. cerevisiae deletion strains, locus YNL248C, strain rpa49, stronger effect = lower value 0.904 | S. cerevisiae deletion strains, locus YNL250W, strain rad50, stronger effect = lower value 0.943 | S. cerevisiae deletion strains, locus YNL271C, strain bni1, stronger effect = lower value 0.99 | S. cerevisiae deletion strains, locus YNL298W, strain CLA4, stronger effect = lower value 0.974 | S. cerevisiae deletion strains, locus YNL307C, strain MCK1, stronger effect = lower value 0.974 | S. cerevisiae deletion strains, locus YNL322C, strain KRE1 (second series), stronger effect = lower value 1.03 | S. cerevisiae deletion strains, locus YNL322C, strain KRE1, stronger effect = lower value 0.97 | S. cerevisiae deletion strains, locus YNR049C, strain mso1, stronger effect = lower value 1 | S. cerevisiae deletion strains, locus YNR052C, strain pop2, stronger effect = lower value 0.92 | S. cerevisiae deletion strains, locus YOL012C, strain htz1 0.924 | S. cerevisiae deletion strains, locus YOL147C, strain pex11, stronger effect = lower value 1 | S. cerevisiae deletion strains, locus YOR061W, strain CKA2, stronger effect = lower value 0.938 | S. cerevisiae deletion strains, locus YOR069W, strain VPS5, stronger effect = lower value 0.986 | S. cerevisiae deletion strains, locus YOR080W, strain dia2, stronger effect = lower value 1 | S. cerevisiae deletion strains, locus YOR144C, strain elg1, stronger effect = lower value 0.989 | S. cerevisiae deletion strains, locus YOR184W, strain ser1, stronger effect = lower value 1.01 | S. cerevisiae deletion strains, locus YOR231W, strain MKK1, stronger effect = lower value 0.992 | S. cerevisiae deletion strains, locus YOR265W, strain rbl2, stronger effect = lower value 1 | S. cerevisiae deletion strains, locus YOR316C, strain cot1, stronger effect = lower value 0.98 | S. cerevisiae deletion strains, locus YPL055C, strain LGE1, stronger effect = lower value 0.782 | S. cerevisiae deletion strains, locus YPL078C, strain atp4, stronger effect = lower value 0.939 | S. cerevisiae deletion strains, locus YPL106C, strain sse1, stronger effect = lower value 1.08 | S. cerevisiae deletion strains, locus YPL240C, strain hsp82, stronger effect = lower value 0.999 | S. cerevisiae deletion strains, locus YPL241C, strain CIN2, stronger effect = lower value 0.985 | S. cerevisiae deletion strains, locus YPL256C, strain CLN2, stronger effect = lower value 0.972 | S. cerevisiae deletion strains, locus YPR119W, strain clb2, stronger effect = lower value 0.994 | S. cerevisiae deletion strains, locus YPR141C, strain kar3, stronger effect = lower value 0.969 | S. cerevisiae deletion strains, locus YPR167C, strain met16, stronger effect = lower value 0.977 | S. cerevisiae deletion strains, strain wtn01, stronger effect = lower value 0.964 | S. cerevisiae strains, strain wild type, stronger effect = lower value 0.974
active: S. cerevisiae deletion strains, locus YJR075W, strain HOC1, stronger effect = lower value 0.875 | S. cerevisiae deletion strains, locus YLR370C, strain arc18, stronger effect = lower value 0.822 | S. cerevisiae deletion strains, locus YML120C, strain ndi1, stronger effect = lower value 0.886 | S. cerevisiae deletion strains, locus YMR058W, strain fet3, stronger effect = lower value 0.849 | S. cerevisiae deletion strains, locus YMR231W, strain pep5, stronger effect = lower value 0.731 | S. cerevisiae deletion strains, locus YNL209W, strain ssb2, stronger effect = lower value 0.888 | S. cerevisiae deletion strains, locus YOL006C, strain TOP1, stronger effect = lower value 0.468 | S. cerevisiae deletion strains, locus YOR001W, strain rrp6, stronger effect = lower value 0.887 | S. cerevisiae deletion strains, locus YOR070C, strain gyp1, stronger effect = lower value 0.908 | S. cerevisiae deletion strains, locus YOR083W, strain WHI5, stronger effect = lower value 0.846 | S. cerevisiae deletion strains, locus YOR106W, strain vam3, stronger effect = lower value 0.618 | S. cerevisiae deletion strains, locus YOR136W, strain idh2, stronger effect = lower value 0.907 | S. cerevisiae deletion strains, locus YOR270C, strain vph1, stronger effect = lower value 0.375 | S. cerevisiae deletion strains, locus YOR290C, strain snf2, stronger effect = lower value 0.837 | S. cerevisiae deletion strains, locus YPL051W, strain arl3, stronger effect = lower value 0.767 | S. cerevisiae deletion strains, locus YPR163C, strain tif3, stronger effect = lower value 0.872
